Results taken from PubChem BioAssay (Tox21).
Inconclusive results are not listed. Values without a mark were called inactive. Activity calls are given as the source filed them. Calls follow the shape of the dose curve; as a rule, active = well fitted cell-killing curve with a large enough effect in the repeat runs; inconclusive = weak or mixed curves, or effect the other way; inactive = flat fitted curve, though single readings scatter.

Assay: qHTS assay to identify small molecule that activate the aryl hydrocarbon receptor (AhR) signaling pathway - cell viability counter screen (AID 743086); also: nearly all actives have a fitted effect of over 45% in size;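 as to viability change, negative = cytotoxic: HepG2 liver cells carrying the AhR DRE luciferase reporter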
Settings: HepG2-AhR-luc viability, CellTiter-Fluor, 24 h; series mostly up to 70.3 µM; viability change, negative = cytotoxic: at the top concentration
Excerpt: U.S. Tox21 Program National Center for Advancing Translational Sciences [NCATS] NIH Chemical Genomics Center [NCGC] U.S. Environmental Protection Agency [EPA] National Institutes of Environmental Health Sciences [NIEHS] National Toxicology Program [NTP] U.S. Food and Drug Administration [FDA] Tox21 Assay overview: The Aryl hydrocarbon Receptor (AhR), a member of the family of basic helix-loop-helix transcription factors, is crucial to adaptive responses to environmental changes. AhR mediates cellular responses to environmental pollutants such as aromatic hydrocarbons through induction of phase I and II enzymes but also interacts with other nuclear receptor signaling pathways A cell based HepG2-AhR-luc assay (HG2L7.5c1 cell line, developed by Dr. Michael S. Denison, University of California at Davis) was used to assess the activation of AhR. HepG2 (human hepatocellular carcinoma) cells were stably transfected with an Ah receptor-responsive firefly luciferase reporter gene plasmid containing 20 dioxin responsive elements and luciferase reporter gene. Increased luciferase activity can be used to identify the compounds that induce AhR activation. The cytotoxicity of the compounds screened against the HepG2-AhR-luc cell line was tested in parallel by measuring the cell viability using CellTiter-Fluor assay in the same wells.
Tox21 Assay Protocol Summary: 4000 cells in 5 uL/well were dispensed into white wall/solid bottom 1536-well plates using a Multidrop Combi (Thermo Fisher Scientific Inc., Waltham, MA) dispenser. After the assay plates were incubated at 37C for 5 h, 23 nL of compound or DMSO vehicle was transferred to the assay plates by a pintool station (Kalypsys, San Diego, CA). The plates were incubated at 37C for 24 hr. For cell viability measurement, 1 ul/well of CellTiter-Fluor reagent (Promega, Madison, WI) was added into the assay plates using a Flying Reagent Dispenser (FRD) (Aurora Discovery, CA),and then the assay plates were incubated at 37C for 30 min. The fluorescence intensity in the plates was measured using a ViewLux plate reader (PerkinElmer, Shelton, CT), followed by the addition of 4 uL of ONE-Glo Luciferase Assay reagent (Promega) using an FRD (Aurora Discovery). After the assay plates were incubated at room temperature for 30 min, luminescence intensity was measured using a ViewLux plate reader (Perkin Elmer).
% is scaled to controls: 0 for no effect and ±100 for the full control effect; potency is read from the fitted curve at half-maximal effect.

Row | Compound | viability change, negative = cytotoxic | Potency
1 | O=C1[C@H](CC[C@H](O)c2ccc(F)cc2)[C@@H](c2ccc(O)cc2)N1c1ccc(F)cc1 | 1.71% | –
2 | Nc1ccc(C(=O)Nc2ccccc2N)cc1 | -17.5% | –
3 | O=C(Cl)c1ccc([N+](=O)[O-])cc1 | 12.2% | –
4 | CCCCCc1ccc(N)cc1 | 3.03% | –
5 | O=C(C(=O)c1ccc(Br)cc1)c1ccc(Br)cc1 | 16.6% [at 32.5 µM] | –
6 | CC(C)(C)C1CCCCC1O (stereo not given) | 9.21% | –
7 | CC(C)(C)C(=O)OCOP(=O)(COCCn1cnc2c(N)ncnc21)OCOC(=O)C(C)(C)C | -0.576% | –
8 | CC(=O)/C=C/C1C(C)=CCCC1(C)C (stereo not given) | 6.34% | –
9 | Cc1ccc(C(=O)C(C)CN2CCCCC2)cc1 (stereo not given) | – | inactive
10 | S=C(S)NCCNC(=S)S | 17.4% | –
11 | CCCCCOC(=O)c1ccc(O)cc1 | 6.69% [at 95 µM] | –
12 | CC(C)NCC(O)c1cc(O)cc(O)c1 (stereo not given) | 25.5% | –
13 | CCCCCCCCCCCCCCCBr | -2.52% | –
14 | CCCCOCCOCCOCCOCCO | 11.8% | –
15 | C1=Cc2ccccc2C1 | 0.571% | –
16 | O=[N+]([O-])c1cccc(Cl)c1Cl | 20.2% | –
17 | Cc1cccc(C(C)(C)C)c1O | 3.81% | –
18 | CC(C)(C)c1ccc(S)cc1 | 8.38% | –
19 | OCCC1CCCCN1 (stereo not given) | 1% [at 95 µM] | –
20 | Cc1cc(CC(=O)O)c(C)n1-c1ccc(Cl)cc1 | -3.42% | –

Row | Compound | viability change, negative = cytotoxic | Potency
21 | CCOc1nc2cccc(C(=O)O)c2n1Cc1ccc(-c2ccccc2-c2nn[nH]n2)cc1 | 1.2% | –
22 | CCOC(=S)SSC(=S)OCC | – | inactive
23 | CCN(CC)CCOC(=O)C1(c2ccccc2)CCCC1 | -3.26% | –
24 | CCc1nn(C2CCCCC2)c2cc(C3(C#N)CCC(C(=O)O)CC3)ccc12 (stereo not given) | – | 24.3 µM (active)
25 | Cc1cc(NC(=O)C(=O)O)cc(C)c1Oc1ccc(O)c2c1CCC2 | 3.88% | –
26 | SC1CCCC1 | 1.76% | –
27 | CCCCCCCC/C=C\CCCCCCCC(N)=O | -1.12% | –
28 | CC(=O)c1c(C)c([N+](=O)[O-])c(C(C)(C)C)c([N+](=O)[O-])c1C | 0.412% | –
29 | COc1ccc(OC)c(OC)c1 | 4.65% | –
30 | Cc1cc(O)ccc1N | -0.169% [at 95 µM] | –
31 | CC(=O)SCc1ccco1 | -1.16% | –
32 | Oc1ccc2c(c1)OCO2 | -0.797% | –
33 | O=c1c2ccccc2nnn1CCl | 3.16% | –
34 | NC1CCN(c2nc3c(cc2F)c(=O)c(C(=O)O)cn3-c2ccc(F)cc2F)C1 (stereo not given) | 1.72% | –
35 | OCC1CC2CC1C1CCC(CO)C21 (stereo not given) | 4.04% | –
36 | Oc1ccc(Cc2ccccc2)cc1 | -3.62% | –
37 | c1ccc(OCc2ccc(CCCN3CCOCC3)cc2)cc1 | -13.2% | –
38 | CC(C)(C)c1cc(O)c(C(C)(C)C)cc1O | -20.6% | –
39 | CCCc1ccccc1 | 0.352% | –
40 | CCOC(=O)CC(C)C | 7.86% | –
